Measured values from PubChem BioAssay (EPA / NIEHS).
The source made the active and inactive calls. Rule for the calls: active = hit-call score of the fitted dose curve at least 0.9, where 1 is the maximum; inactive = score below 0.9.

What was measured:
Details in all cases: mRNA level, 48 h; actives raise or lower the signal
CYP3A5 (gene 1577) = experiment: LTEA_HepaRG_CYP3A5: Life Technologies and Expression Analysis (LTEA) Assay for CYP3A5 using HepaRG (AID 2283493)
In short: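 mRNA levels were quantified by qRT-PCR on Fluidigm arrays and normalized to three housekeeping genes. Differentiated HepaRG cells received 48 h exposure (top 100 uM, half-log steps, 0.5% DMSO vehicle, duplicate); bidirectional fitting versus DMSO.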

[1] = read-out: Fatty Acid-Binding Protein 1 (FABP1), FABP1 (gene 2168); experiment: LTEA_HepaRG_FABP1: Life Technologies and Expression Analysis (LTEA) Assay for Fatty Acid-Binding Protein 1 (FABP1) using HepaRG (AID 2283494)
In short: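 qRT-PCR readout of FABP1 transcript (normalized to three housekeeping genes) after 48 h chemical exposure of HepaRG cells; eight concentrations, half-log steps, max 100 uM, 0.5% DMSO vehicle; gain or loss fitted relative to DMSO baseline.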

[2] = read-out: Cytochrome P450 4A22 (Homo sapiens) (UniProt Q5TCH4); experiment: LTEA_HepaRG_CYP4A22: Life Technologies and Expression Analysis (LTEA) Assay for Cytochrome P450 4A22 (CYP4A22) using HepaRG (AID 2283495)
In short: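 Concentration-response (8 points, max 100 uM, 0.5% DMSO) in human HepaRG liver cells after 48 h exposure. CYP4A22 mRNA by TaqMan qRT-PCR with housekeeping-gene normalization.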

[3] = read-out: Cytochrome P450 7A1 (Homo sapiens) (UniProt P22680); experiment: LTEA_HepaRG_CYP7A1: Life Technologies and Expression Analysis (LTEA) Assay for Cytochrome P450 7A1 (CYP7A1) using HepaRG (AID 2283496)
In short: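 HepaRG, 48 h exposure, 8-pt half-log series from 100 uM, 0.5% DMSO vehicle, duplicates. Readout: TaqMan qRT-PCR mRNA vs three housekeeping genes; bidirectional curve fit against DMSO baseline.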

[4] = read-out: Glutathione S-Transferase (GSTA2), GSTA2 (gene 2939); experiment: LTEA_HepaRG_GSTA2: Life Technologies and Expression Analysis (LTEA) Assay for Glutathione S-Transferase (GSTA2) using HepaRG (AID 2283497)
In short: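 qRT-PCR readout of GSTA2 transcript, normalized to three housekeeping genes, fitted bidirectionally against 0.5% DMSO baseline. Differentiated HepaRG cells received compound for 48 h at 8 concentrations (top 100 uM, half-log steps).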

[5] = read-out: Glutamate-cysteine ligase catalytic (GCLC), GCLC (gene 2729); experiment: LTEA_HepaRG_GCLC: Life Technologies and Expression Analysis (LTEA) Assay for Glutamate-cysteine ligase catalytic (GCLC) using HepaRG (AID 2283498)
In short: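 HepaRG, 48 h exposure, 8-pt half-log series from 100 uM, 0.5% DMSO vehicle; TaqMan qRT-PCR for GCLC mRNA, housekeeping-normalized; bidirectional curve fit vs DMSO baseline.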

[6] = read-out: growth arrest and DNA damage 45 (GADD45G), GADD45G (gene 10912); experiment: LTEA_HepaRG_GADD45G: Life Technologies and Expression Analysis (LTEA) Assay for growth arrest and DNA damage 45 (GADD45G) using HepaRG (AID 2283499)
In short: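 Concentration-response in HepaRG: 48 h dosing, 0.5% DMSO, highest level 100 uM. GADD45G expression by qRT-PCR, normalised to endogenous controls; bidirectional fit to DMSO.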

[7] = read-out: Glutamate-cysteine ligase regulatory (GCLM), GCLM (gene 2730); experiment: LTEA_HepaRG_GCLM: Life Technologies and Expression Analysis (LTEA) Assay for Glutamate-cysteine ligase regulatory (GCLM) using HepaRG (AID 2283500)
In short: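 GCLM expression quantified by qRT-PCR, normalized to three housekeeping genes, after 48 h chemical treatment of HepaRG cells in duplicate at 8 concentrations (top 100 uM, half-log steps, 0.5% DMSO). Changes fitted both directions against vehicle.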

[8] = read-out: Glutathione S-transferase M3 (GSTM3), GSTM3 (gene 2947); experiment: LTEA_HepaRG_GSTM3: Life Technologies and Expression Analysis (LTEA) Assay for Glutathione S-transferase M3 (GSTM3) using HepaRG (AID 2283501)
In short: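 Expression of GSTM3 is determined by qRT-PCR in human liver HepaRG cells treated 48 h with an 8-point half-log range from 100 uM in 0.5% DMSO.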

[9] = read-out: Heat shock 70 kDa protein 1 (HSPA1A), gene 3303; experiment: LTEA_HepaRG_HSPA1A: Life Technologies and Expression Analysis (LTEA) Assay for Heat shock 70 kDa protein 1 (HSPA1A) using HepaRG (AID 2283502)
In short: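 HSPA1A expression measured by qRT-PCR with ACTB/GAPDH/POLR2A normalization; curves fitted in both directions relative to DMSO vehicle. Exposure: 48 h in HepaRG cells, duplicate 8-point half-log series from 100 uM, 0.5% DMSO, serum-free induction medium.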

[10] = read-out: 3-Hydroxy-3-Methylglutaryl-CoA Synthase 2 (HMGCS2), HMGCS2 (gene 3158); experiment: LTEA_HepaRG_HMGCS2: Life Technologies and Expression Analysis (LTEA) Assay for 3-Hydroxy-3-Methylglutaryl-CoA Synthase 2 (HMGCS2) using HepaRG (AID 2283504)
In short: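 This steatosis marker was read as HMGCS2 mRNA change in HepaRG cells treated 48 h with up to 100 uM chemical. Normalisation used housekeeping genes; activity in either direction was fitted relative to 0.5% DMSO vehicle.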

HGF (gene 3082) = experiment: LTEA_HepaRG_HGF: Life Technologies and Expression Analysis (LTEA) Assay for Hepatocyte Growth Facto (HGF) using HepaRG (AID 2283505)
In short: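 Using HepaRG monolayers kept in 0.5% DMSO, chemicals were tested in duplicate over eight half-log concentrations from 100 uM for 48 h. Endpoint: HGF mRNA change relative to DMSO, normalized to ACTB/GAPDH/POLR2A.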

[11] = read-out: Insulin Like Growth Factor 1 (IGF1), IGF1 (gene 3479); experiment: LTEA_HepaRG_IGF1: Life Technologies and Expression Analysis (LTEA) Assay for Insulin Like Growth Factor 1 (IGF1) using HepaRG (AID 2283506)
In short: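 Expression measured by TaqMan qRT-PCR on a Fluidigm array, with three housekeeping genes for normalisation, after 48 h treatment of HepaRG cells. Top concentration 100 uM with half-log steps, 0.5% DMSO vehicle, bidirectional fit.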

[12] = read-out: Intercellular Adhesion Molecule 1 (ICAM1), ICAM1 (gene 3383); experiment: LTEA_HepaRG_ICAM1: Life Technologies and Expression Analysis (LTEA) Assay for Intercellular Adhesion Molecule 1 (ICAM1) using HepaRG (AID 2283507)
In short: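 Using the human liver line HepaRG, compounds are tested in duplicate over 48 h at concentrations up to 100 uM. Expression is determined by TaqMan qRT-PCR, normalized to endogenous controls, and analysed relative to 0.5% DMSO vehicle.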

[13] = read-out: Insulin-like growth factor-binding protein 1 (IGFBP1), IGFBP1 (gene 3484); experiment: LTEA_HepaRG_IGFBP1: Life Technologies and Expression Analysis (LTEA) Assay for Insulin-like growth factor-binding protein 1 (IGFBP1) using HepaRG (AID 2283508)
In short: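 HepaRG, 48 h, 8 conc. (max 100 uM, half-log), duplicates, 0.5% DMSO. Readout: TaqMan qRT-PCR, ACTB/GAPDH/POLR2A normalisation. Fit: bidirectional vs DMSO.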

[14] = read-out: Interleukin 6 (IL6), IL6 (gene 3569); experiment: LTEA_HepaRG_IL6: Life Technologies and Expression Analysis (LTEA) Assay for Interleukin 6 (IL6) using HepaRG (AID 2283509)
In short: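 qRT-PCR read-out of IL6 transcript, normalized to three housekeeping genes, after 48 h chemical exposure of HepaRG cells; 8-point half-log series, top 100 uM, 0.5% DMSO vehicle. Bidirectional curve fitting against DMSO baseline.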

[15] = read-out: Interleukin 6 Receptor (IL6R), IL6R (gene 3570); experiment: LTEA_HepaRG_IL6R: Life Technologies and Expression Analysis (LTEA) Assay for Interleukin 6 Receptor (IL6R) using HepaRG (AID 2283510);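 for AC50: differentiated human HepaRG liver cells in serum-free induction medium; TaqMan qRT-PCR signal normalized to ACTB GAPDH and POLR2A housekeeping genes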
In short: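 IL6R transcript level by qRT-PCR after 48 h chemical exposure (8-point, half-log, max 100 uM, 0.5% DMSO vehicle) of HepaRG cells in serum-free induction medium. Normalized to three housekeeping genes; curves fitted in both directions relative to DMSO.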

[16] = read-out: Potassium channel subfamily K member 1 (KCNK1), KCNK1 (gene 3775); experiment: LTEA_HepaRG_KCNK1: Life Technologies and Expression Analysis (LTEA) Assay for Potassium channel subfamily K member 1 (KCNK1) using HepaRG (AID 2283511)
In short: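 HepaRG, 48 h exposure, 8-pt half-log series top 100 uM, 0.5% DMSO vehicle, duplicates. Readout: KCNK1 transcript by qRT-PCR (Fluidigm array), housekeeping-normalized; bidirectional curve fit relative to DMSO baseline.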

[17] = read-out: Keratin 19 (KRT19), KRT19 (gene 3880); experiment: LTEA_HepaRG_KRT19: Life Technologies and Expression Analysis (LTEA) Assay for Keratin 19 (KRT19) using HepaRG (AID 2283512)
In short: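 Readout is qRT-PCR of KRT19 mRNA, normalized to ACTB, GAPDH and POLR2A, from HepaRG cells treated 48 h with eight-point half-log dilutions topping at 100 uM. Activity in either direction is scored relative to 0.5% DMSO vehicle.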

[18] = read-out: Hypoxia-inducible factor 1-alpha (Homo sapiens) (UniProt Q16665); experiment: LTEA_HepaRG_HIF1A: Life Technologies and Expression Analysis (LTEA) Assay for Hypoxia-inducible factor 1 (HIF1A) Trancription factor using HepaRG (AID 2283503)
In short: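 HIF1A transcript level read by qRT-PCR (ACTB, GAPDH, POLR2A normalization) after 48 h chemical exposure of HepaRG cultures. Eight half-log concentrations, top 100 uM, 0.5% DMSO vehicle, duplicates; bidirectional curve fit against DMSO baseline.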

Measured: AC50

Chain of Hypoxia-inducible factor 1-alpha (Homo sapiens) (Q16665 whole entry, looked up): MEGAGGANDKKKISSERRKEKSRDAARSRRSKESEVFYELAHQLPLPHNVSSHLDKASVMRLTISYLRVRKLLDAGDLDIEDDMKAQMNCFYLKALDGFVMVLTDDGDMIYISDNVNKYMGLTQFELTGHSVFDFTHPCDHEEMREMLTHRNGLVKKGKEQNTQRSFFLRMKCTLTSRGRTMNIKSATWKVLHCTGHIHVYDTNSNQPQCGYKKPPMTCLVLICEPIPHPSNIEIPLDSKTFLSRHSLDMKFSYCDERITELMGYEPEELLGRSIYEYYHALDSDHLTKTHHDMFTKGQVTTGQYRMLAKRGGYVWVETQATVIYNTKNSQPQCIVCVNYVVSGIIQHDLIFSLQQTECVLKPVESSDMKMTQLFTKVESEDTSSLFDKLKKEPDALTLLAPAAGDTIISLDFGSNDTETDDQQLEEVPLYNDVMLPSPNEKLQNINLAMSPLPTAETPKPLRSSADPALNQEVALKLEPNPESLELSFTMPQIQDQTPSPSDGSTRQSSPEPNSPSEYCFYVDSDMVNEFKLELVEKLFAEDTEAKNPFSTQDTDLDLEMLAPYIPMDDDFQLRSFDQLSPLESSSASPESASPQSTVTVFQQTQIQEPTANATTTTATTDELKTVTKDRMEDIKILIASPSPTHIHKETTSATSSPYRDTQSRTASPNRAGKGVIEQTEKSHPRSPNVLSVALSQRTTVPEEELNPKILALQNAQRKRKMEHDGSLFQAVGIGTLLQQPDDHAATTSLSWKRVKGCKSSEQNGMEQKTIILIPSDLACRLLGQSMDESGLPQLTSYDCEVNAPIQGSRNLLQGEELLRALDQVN

CC(=O)O[C@]1(C(C)=O)CC[C@H]2[C@@H]3C=C(Cl)C4=CC(=O)[C@@H]5C[C@@H]5[C@]4(C)[C@H]3CC[C@@]21C
inactive: [2] | [5] | [7] | [8] | HGF (gene 3082) | [12] | [14] | [15] | [16]
active: CYP3A5 (gene 1577) 50 µM | [1] 21.7 µM | [3] 59 µM | [4] 15.8 µM | [6] 50 µM | [9] 83.4 µM | [10] 67.1 µM | [11] 50 µM | [13] 50 µM | [17] 17.9 µM

Cc1cc(Cc2ccc(N)c(C)c2)ccc1N
active: [3] 5.09 µM
not listed: [12]
inactive: all other assays above

CN(C)CCCN1c2ccccc2Sc2ccc(Cl)cc21
active: CYP3A5 (gene 1577) 83.7 µM | [1] 88.3 µM | [4] 86.4 µM | [6] 49.7 µM | [9] 76.9 µM | [10] 68.6 µM | [11] 77.7 µM | [12] 77.7 µM | [13] 72.8 µM | [14] 77 µM | [15] 44.7 µM | [17] 82.9 µM
inactive: [2] | [5] | [7] | [8] | HGF (gene 3082) | [16]

NC(=Nc1ccccc1)Nc1ccccc1
active: [13] 13.2 µM
not listed: CYP3A5 (gene 1577) | [7] | [12]
inactive: all other assays above

CCCCCCCCCC[N+](C)(C)[O-]
not listed: CYP3A5 (gene 1577) | [7] | [12]
inactive: all other assays above

O=C1CCCCC1
not listed: [3] | [12]
inactive: all other assays above

CC(=O)OC1CC(C)OC(C)O1 (stereo not given)
not listed: CYP3A5 (gene 1577) | [7]
inactive: all other assays above

CCCCc1nc2cccnc2n1Cc1ccc(-c2ccccc2-c2nnn[nH]2)cc1
active: [3] 26.6 µM | [11] 50 µM
not listed: [1] | [12] | [17]
inactive: all other assays above

CN(C)C(=O)NC1(c2ccccc2)CCN(CC[C@@]2(c3ccc(F)c(F)c3)CN(C(=O)c3ccccc3)CCO2)CC1
active: [2] 47.3 µM | [6] 75.1 µM | [10] 47 µM | [11] 15.7 µM | [17] 27 µM
not listed: [3] | [7] | [12]
inactive: all other assays above

NCCOCCOCCN
not listed: [3] | [7] | [12]
inactive: all other assays above

C/C=C/C=C/C(=O)O
active: [5] 0.256 µM
not listed: [2] | [3]
inactive: all other assays above

c1ccc2occc2c1
not listed: [3] | [7]
inactive: all other assays above

O=Cc1ccccc1C=O
not listed: CYP3A5 (gene 1577) | [7] | [12]
inactive: all other assays above

C#CC(O)C(CC)CCCC (stereo not given)
not listed: [3] | [7] | [12]
inactive: all other assays above

CC(=O)O
not listed: CYP3A5 (gene 1577) | [7]
inactive: all other assays above
